About 83,000 compounds went through this panel and 20% of them were active in at least one assay; those are over-represented in the sample as a whole.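 Compound tested at a single concentration for 48 hours in 96-well plates; a percent growth value below 10 was scored as active.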 Values without a mark were called inactive. Activity calls are given as the source filed them.
What follows are compounds tested on IGROV1 ovarian (assay: NCI-60 one-dose screen, 48 h (100 = growth as untreated, 0 = no growth, -100 = all killed)). Conditions: 10 µM unless noted.

Compound | growth
CC(C)C1=NOC(=O)C1=Cc1cn(-c2cccnc2)nc1-c1ccccc1 | 102%
O=C1COCCN1c1ccc(NCc2cn(Cc3ccccc3)c3ccccc23)cc1 | 15.5%
COc1ccc(N(c2nc(-c3ccc([N+](=O)[O-])cc3)cs2)C(C)C)cc1 | 80.4%
OC(c1ccc(Cl)cc1)(c1ccc(Cl)cc1)C(O)(c1ccc(Cl)cc1)c1ccc(Cl)cc1 | 19.6%
O=C(NCc1ccc(Cn2c(=O)sn(-c3ccccc3)c2=O)cc1)OCc1ccc2c(Br)cc(Br)c(O)c2n1 | -80.4% (active)
O=S(=O)(NCCNc1nccc(-c2c(-c3cccc(F)c3)nc3occn23)n1)c1ccc(C(F)(F)F)cc1 | 77%
O=C(Nc1ccc(Cl)c(C(F)(F)F)c1)Nc1ccc(-c2cccnc2)cc1N1CCC(CO)CC1 | 61.4%
O=C(CCNCc1ccccc1)c1ccccc1 | 114%

These compounds were tested on OVCAR-3 ovarian in the same assay as above. Conditions: 10 µM unless noted.

Compound | growth
CCNc1cc2c(cc1Br)-c1ccccc1C2=O | 91.8%
Cn1cc(-c2noc(-c3cn(C)c4ncccc34)n2)c2cc(Cl)ccc21 | 109%
N#Cc1ccc(-c2ccc(COc3ccc(CC4SC(=O)NC4=O)cc3)cc2)cc1 (stereo not given) | 64.7%
O=C(N[C@@H]1CCCc2ccccc21)[C@H](CCC(=O)N1CCN(C2CCCCC2)CC1)N1C(=O)[C@@H](N2C(=O)OC[C@@H]2c2ccccc2)[C@H]1/C=C/c1ccccc1 | 32.5%
CCOC(=O)/C(C#N)=C(\C)CCc1ccccc1 | 118%
COc1ccc(C(=O)CSc2nccc(Nc3ccc(C(=O)O)cc3)n2)cc1 | 100%
O=C(NCCCCCCCNC(=O)OCc1ccc2c(Cl)cc(Cl)c(O)c2n1)OCc1ccc2c(Cl)cc(Cl)c(O)c2n1 | -87.2% (active)
CCN(CCO)CCC(=O)c1ccc([N+](=O)[O-])cc1 | 104%
CCOC(=O)COc1c(C)cc(SSc2cc(C)c(OCC(=O)OCC)c(C)c2)cc1C | 107%
CC(C)C1=NOC(=O)C1=Cc1cn(-c2ccco2)nc1-c1ccccc1 | 90.6%
CCOC(=O)Nc1ccc2c(c1)/C(=N\NC(=S)NC)c1ccccc1-2 | 95.6%
COc1ccc(/C=C(/C(=O)c2ccc(Cl)cc2)C(=O)C(F)(F)F)cc1 | 98.7%
O=[N+]([O-])c1cccc(N=NNc2cccc([N+](=O)[O-])c2)c1 | 101%
COc1ccc2c(c1)c(-c1noc(-c3cn(C)c4ncc(F)cc34)n1)cn2C | 42%
CCn1cc(-c2ccnc(NCCNS(=O)(=O)c3cccc4ccccc34)c2)c(-c2cccc(O)c2)n1 | 100%
Cc1ccc(-c2cc(O)c(-c3ccc(C)cc3C)cc2O)c(C)c1 | 67.8%
CCc1ccc(-c2ccc(COc3ccc(CC4SC(=O)NC4=O)cc3)cc2)cc1 (stereo not given) | 73.6%
CCCn1ccnc1C(O)c1ccc(OCc2ccccc2)c(OC)c1 (stereo not given) | 95.7%
O=C(Nc1cc(F)cc2cccnc12)c1cnc(N2CCNCC2)cn1 | 6.04% (active)

Compound | growth
O=C(CCCSc1nc(-c2ccccc2)cc(-c2ccccc2)n1)NO | -5.33% (active)
O=C(CCN1CCCCC1)c1ccc(Cl)cc1 | 106%
O=C(NCCCNC(=O)OCc1ccc2c(Br)cc(Br)c(O)c2n1)OCc1ccc2c(Br)cc(Br)c(O)c2n1 | -69.3% (active)
Cc1ccc(N)c(O)c1 | 87.7%
COc1cc2c(=O)[nH]c3cc([N+](=O)[O-])ccc3c2cc1[N+](=O)[O-] | 63.7%
C/C=C/C1OC23CCCCC2C(C#N)(C(=N)O3)C1(C#N)C#N (stereo not given) | 90.2%
Cc1ccc(S(=O)(=O)NCCCNc2nccc(-c3c(-c4cccc(F)c4)nc4occn34)n2)cc1 | 89.7%
COc1ccc2c(c1)C(C)Cc1c(ncnc1-n1cnc3ccccc31)N2C (stereo not given) | 6% (active)
Clc1ccccc1/C=N\Nc1ccccn1 | 94.1%
CC(C)C1=NOC(=O)C1=Cc1cn(-c2ccccc2)nc1-c1cccc([N+](=O)[O-])c1 | 89.3%
CC(C)C1=NOC(=O)C1=Cc1cn(-c2cccnc2)nc1-c1ccccc1 | 108%
O=C1COCCN1c1ccc(NCc2cn(Cc3ccccc3)c3ccccc23)cc1 | 80.9%
COc1ccc(N(c2nc(-c3ccc([N+](=O)[O-])cc3)cs2)C(C)C)cc1 | 81.1%
OC(c1ccc(Cl)cc1)(c1ccc(Cl)cc1)C(O)(c1ccc(Cl)cc1)c1ccc(Cl)cc1 | 40.7%
O=C(NCc1ccc(Cn2c(=O)sn(-c3ccccc3)c2=O)cc1)OCc1ccc2c(Br)cc(Br)c(O)c2n1 | -90.9% (active)
O=S(=O)(NCCNc1nccc(-c2c(-c3cccc(F)c3)nc3occn23)n1)c1ccc(C(F)(F)F)cc1 | 99.1%
O=C(Nc1ccc(Cl)c(C(F)(F)F)c1)Nc1ccc(-c2cccnc2)cc1N1CCC(CO)CC1 | 38%
O=C(CCNCc1ccccc1)c1ccccc1 | 102%

Reference: PubChem BioAssay (NCI)
